Bioassay records: PubChem, National Center for Advancing Translational Sciences (NCATS)
Giardia FBPA inh-1: blocks Giardia fructose-bisphosphate aldolase activity | AID 2451 | purified Giardia FBPA | A8B2U2 | actives 0.71% (n = 290,000) | Potency, µM (series often up to 59.6 µM), for the others: at the highest dose activity, negative = inhibition, hits mostly inhibitors; also: nearly all actives have a fitted effect of over 55% in size
Target sequence (A8B2U2 whole entry, looked up): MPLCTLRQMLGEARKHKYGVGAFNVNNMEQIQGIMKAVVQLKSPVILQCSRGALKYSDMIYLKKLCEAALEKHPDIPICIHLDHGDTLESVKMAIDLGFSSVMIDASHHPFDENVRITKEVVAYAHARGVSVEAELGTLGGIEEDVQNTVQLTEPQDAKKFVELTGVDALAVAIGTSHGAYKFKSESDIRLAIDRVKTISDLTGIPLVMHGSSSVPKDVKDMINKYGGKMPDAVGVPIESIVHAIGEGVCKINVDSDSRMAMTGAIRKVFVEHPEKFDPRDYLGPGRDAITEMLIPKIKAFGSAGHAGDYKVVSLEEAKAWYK
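Giardia FBPA (40 nM reagent) was preincubated 10 min at RT with compound (up to 57.5 uM final), then substrate plus GAPDH/TPI/NAD/arsenate coupling system with diaphorase/resazurin was added; resorufin fluorescence (525/598 nm) was read after 20 min.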
AmpC inh no detg: inhibitors of E. coli AmpC beta-lactamase without detergent | P00811 | AmpC nitrocefin hydrolysis, absorbance 480 nm, 0.0001% Triton | actives 0.52% (n = 330,000) | Potency, µM (highest dose often 57.1 µM), inactives show top-dose activity change, negative = inhibition, actives largely listed as inhibitors | AID 485341;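 also: plate controls were no compound for no effect and no enzyme for full effect; nearly all actives have a fitted effect of over 20% in size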
Target sequence (P00811 whole entry, looked up): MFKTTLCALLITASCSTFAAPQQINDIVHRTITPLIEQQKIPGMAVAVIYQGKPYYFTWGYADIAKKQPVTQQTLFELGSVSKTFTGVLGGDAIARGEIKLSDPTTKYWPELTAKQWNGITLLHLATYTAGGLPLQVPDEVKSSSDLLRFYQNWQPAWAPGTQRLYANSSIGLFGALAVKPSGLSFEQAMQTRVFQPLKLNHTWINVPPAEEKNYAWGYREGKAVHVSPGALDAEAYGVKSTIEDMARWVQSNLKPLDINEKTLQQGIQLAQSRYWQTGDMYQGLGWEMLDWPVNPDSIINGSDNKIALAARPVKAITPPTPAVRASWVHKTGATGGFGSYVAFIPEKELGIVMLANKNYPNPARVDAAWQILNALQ
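AmpC (5.3 nM in the dispensed reagent) in 20 mM phosphate pH 7.0 with 0.01% (detergent screen) or 0.0001% Triton X-100 was preincubated with compounds for 15 min at room temperature. Nitrocefin was then added from an 800 uM solution, and hydrolysis was followed at 480 nm.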
AmpC inh detg: AmpC beta-lactamase inhibition with detergent present | actives 0.041% (n = 370,000) | P00811 | AID 485294 | Potency, µM (series often up to 114 µM), inactives show top-dose activity change, negative = inhibition, hits mostly inhibitors | AmpC hydrolysis of nitrocefin, absorbance 480 nm, 0.01% Triton;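 also: 0% = no-compound wells and -100% = no-enzyme wells; nearly all actives have a fitted effect of over 25% in size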
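20 mM phosphate pH 7.0 + 0.01% (detergent screen) or 0.0001% Triton X-100; 5.3 nM AmpC reagent; cpd preinc 15 min RT; nitrocefin (800 uM stock) to start; A480 q20 s × 4 min; Activity was normalised to no-enzyme and no-compound control wells.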
AMA1-RON2 inh: AMA1-RON2 (P. falciparum) interaction inhibition. actives 0.2% (n = 360,000). Potency, µM (series often up to 58.2 µM), without a hit: at the highest dose activity change, negative = inhibition, hits mostly inhibitors. AlphaScreen AMA1-biotinylated RON2 peptide binding;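 also: 0% = vehicle wells and -100% = peptide control; nearly all actives have a fitted effect of over 45% in size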
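AMA1 (3D7) with his tag at 25 nM final met compounds first, then biotinylated RON2 peptide at 25 nM; detection used donor plus acceptor beads, 10 µg/mL apiece, read by AlphaScreen after 30 min at room temperature.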
Giardia growth: inhibitors of Giardia lamblia growth | shares compounds with Giardia FBPA inh-1 | Giardia lamblia trophozoite growth inhibition | Potency, µM (titrated, usually from 57.5 µM), for inactives: at the highest dose activity change, negative = inhibition, most hits filed as inhibitors | actives 5% (n = 1,500) | AID 2785;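 also: trophozoites exposed to compound for 48 h at 37 °C; nearly all actives have a fitted effect of over 70% in size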
Mammal cell tox: mammalian cytotoxicity of Giardia aldolase inhibitor hits | shares compounds with Giardia FBPA inh-1 | mammalian cell viability counter-screen, qHTS | Potency, µM (series often up to 57.5 µM), for the others: top-dose viability change, negative = toxicity, hits mostly inhibitors | actives 4% (n = 1,500);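 also: Chinese hamster ovary cells used as mammalian cytotoxicity surrogate; viability measured as cellular ATP by luminescence; compound exposure lasted 48 h before reading; nearly all actives have a fitted effect of over 60% in size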
Giardia FBPA inh-2: confirmation of Giardia fructose-bisphosphate aldolase inhibitors; shares compounds with Giardia FBPA inh-1; purified Giardia aldolase enzyme activity, qHTS; Potency, µM (doses to about 57.5 µM), without a hit: at the highest dose activity change, negative = inhibition, most hits filed as inhibitors; actives 5% (n = 1,500); AID 2787; also: nearly all actives have a fitted effect of over 45% in size
Rabbit FBPA inh: rabbit FBP aldolase inhibition by Giardia aldolase hits | Potency, µM (doses to about 57.5 µM), for the others: at the highest dose activity, negative = inhibition, most hits filed as inhibitors | Rabbit muscle FBPA enzyme inhibition, selectivity counter-screen | actives 4% (n = 1,500) | AID 2794 | shares compounds with Giardia FBPA inh-1; also: nearly all actives have a fitted effect of over 60% in size
GAPDH counter: counter-screen for Giardia aldolase inhibitors: GAPDH coupling enzyme. shares compounds with Giardia FBPA inh-1. GAPDH coupling enzyme counterscreen, biochemical, qHTS. Potency, µM (doses to about 57.5 µM), inactives show top-dose activity change, negative = inhibition, most hits filed as inhibitors. actives 6% (n = 1,500); also: nearly all actives have a fitted effect of over 55% in size
The depositor's hits bear a star; ? = inconclusive; · = not tested or not shown; ! = not active in a repeat; [ ] = another dose, or the depositor's remark. This is a sample that favours compounds with a hit; in the whole collection about 1.1% have one here. Calls follow the shape of the dose curve; as a rule, active = well fitted curve in the direction sought with a large enough effect; inconclusive = small, poorly fitted or top-dose-only effect, or another doubt; inactive = no such curve, though single readings can be large; an effect the other way counts as inactive or inconclusive. Unless noted, % is scaled to controls: 0 for no effect and ±100 for the full control effect; potency is read from the fitted curve at half-maximal effect.

SMILES	Giardia FBPA inh-1	AmpC inh no detg	AmpC inh detg	AMA1-RON2 inh	Giardia growth	Mammal cell tox	Giardia FBPA inh-2	Rabbit FBPA inh	GAPDH counter
CCOc1ccc(CN(C)CC(=O)Nc2cccc(S(=O)(=O)N(C)c3ccccc3)c2)cc1	19.9µM*	-9.8%	-8.7%	-25.4%	?	6.5%	4.2%	16.9%	-1.5%
CC(C)c1ccccc1NC(=O)Cn1c(/C=C/c2ccccc2)nc2ccccc21	1.3%	-44.6%	-7.3%	-1.0%	·	·	·	·	·
O=C(Nc1nccs1)c1ccccn1	17.7µM*	-8.9%	-11.6%	100.0%	?	-14.9%	0.7%	1.6%	3.0%
COc1cc(OC)c(OC)cc1CN1CCCC(C(=O)N2CCCC2)C1 (centres undefined)	28.2µM*	-9.0%	0.0%	-13.4%	26.1%	3.8%	1.5%	1.6%	7.4%
O=C(O)c1ccc(N=Nc2c(O)[nH]c3ccc(Br)cc23)cc1	-16.8%	-18.7%	-5.5%	-9.2%	·	·	·	·	·
Nc1ccc2nc(CCCCc3nc4ccccc4[nH]3)[nH]c2c1	12.6µM*	-29.2%	-12.1%	-16.0%	41.2%	-8.2%	-23.0%	-9.2%	-5.8%
COC(=O)Cn1cc(/C=N/NC(=O)c2ccc(C#N)cc2F)c2ccccc21	3.1%	-32.8%	-3.7%	35.5%	·	·	·	·	·
Oc1[nH]c2ccccc2c1N=NC(=S)N1CCOCC1	17.7µM*	-27.2%	2.2%	-48.1%	2.4%[10.4 µM]	39.8µM*	9.5%	-0.3%	-8.2%
CCc1nnc(NC(=O)CSc2nncc(=O)n2N)s1	25.1µM*	-6.1%	-2.7%	70.0%	31.3%	11.3%	-4.2%	6.5%	6.6%
Cc1ccc(NC(=S)N(CCN(C)C)Cc2cccs2)c(C)c1	14.1µM*	-11.0%	5.0%	-0.6%	-5.4%[10.4 µM]	-2.5%	-5.8%	4.1%	4.3%
CCN(CC)S(=O)(=O)c1ccc2c(c1)nc(CN(C)C(=O)Nc1ccc(F)cc1)n2C	·	·	6.6%	·	·	·	·	·	·
COc1ccc2c3c(c(=O)oc2c1)C1O[C@](c2ccsc2)(Cc2ccccc21)O3	-1.3%[12.9 µM]	-43.1%[11.4 µM]	?	·	·	·	·	·	·
CCn1cc(Cl)c(C(=O)Nc2nccs2)n1	3.98µM*	-5.9%	3.6%	11.0%	-7.7%[10.4 µM]	-3.8%	0.8%	2.7%	8.4%
COC(=O)c1ccc(NC(=O)CN2CCN(CC#N)CC2)cc1	25.1µM*	-8.8%	-2.3%	?	-5.4%[38.3 µM]	13.7%	1.3%	-1.7%	1.6%
COC(=O)c1cc(=O)c2c(C)nc(C(Cl)(Cl)Cl)nc2[nH]1	19.9µM*	-15.6%	?	-20.7%	-20.5%	-17.7%	-3.0%	-5.0%	-22.5%
COc1cc(OC)c(C2CC(=O)N3CN(c4ccc(C)cc4)CSC3=C2C#N)cc1OC (centres undefined)	?	-20.0%	?	10.7%	·	·	·	·	·
Cc1ccc(OCC(=O)Nc2ccc3c(c2)OCO3)cc1C	0.0%	-14.2%	4.7%	0.0%	·	·	·	·	·
O=C(O)CC1S/C(=N/N=C/c2ccccn2)NC1=O (centres undefined)	17.7µM*	-4.1%	2.3%	-19.1%	14.9%	11.9%	17.5%	3.5%	8.1%
Cc1cc(C=C2C(=O)N(C)C(=S)N(C)C2=O)c(C)n1-c1cccnc1	3.15µM*	-19.0%	1.8%	17.0%	-29.4%	6.5%	-12.4%	-6.7%	-29.1%
O=C(OCC(=O)N1CCN(c2ccccc2)CC1)c1cc(F)c(F)cc1Cl	·	·	·	18.0%	·	·	·	·	·
S=C(Nc1ccccc1)Nc1nccs1	0.631µM*!	-34.7%	5.5%	65.6%	-26.9%[38.3 µM]	20µM*	-4.3%	-7.9%	-6.4%
COc1ccc(-c2cc(=O)c3c(OC)c(OC)c(OC)cc3o2)cc1OC	-5.6%	·	·	·	·	·	·	·	·
Cc1cc(C)c2nc(-c3ccccn3)cc(C(=O)NCCc3ccc(S(N)(=O)=O)cc3)c2c1	17.7µM*	-30.4%	1.0%	-23.7%	2.7%[10.4 µM]	-1.1%	-1.2%	3.3%	14.6%
S=c1[nH]nc(COc2ccccc2)n1/N=C/C=C/c1ccccc1	14.7%	-5.3%	-5.5%	17.4%[2.32 µM]	·	·	·	·	·
CC1(C)CC(Cc2nc(=S)[nH][nH]2)C(=O)O1 (centres undefined)	6.29µM*	1.7%	-6.2%	2.0%	3.1%	-8.1%	4.7%	7.7%	8.2%
CCOC(=O)c1[nH]c2ccccc2c1NC(=O)CC(C)C	3.0%	-13.2%	7.7%	0.0%	·	·	·	·	·
